# A selection: hits, their analogues and other compounds. The true share with any hit is near 2.3%.
# MCL1-BIM inh = inhibitors of MCL1 binding to BIM-BH3, primary screen, biochemical, fluorescence polarization. Induced myeloid leukemia cell differentiation protein Mcl-1 (Homo sapiens), Q07820. AID 2057, 2009. inhibition, % at 10.9 µM. 0.68% of 320,000 active. GST-MCL1 / FITC-Bim-BH3 fluorescence polarization;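 active = inhibition above the mean inhibition of all tested compounds plus 3 SD, set per campaign, cut at about 40% in these data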;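 also: 0% = DMSO wells and 100% = unlabeled Bim-BH3 peptide control; higher means more loss of mP so more displacement of Bim peptide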
# Target sequence (Q07820 whole entry, looked up): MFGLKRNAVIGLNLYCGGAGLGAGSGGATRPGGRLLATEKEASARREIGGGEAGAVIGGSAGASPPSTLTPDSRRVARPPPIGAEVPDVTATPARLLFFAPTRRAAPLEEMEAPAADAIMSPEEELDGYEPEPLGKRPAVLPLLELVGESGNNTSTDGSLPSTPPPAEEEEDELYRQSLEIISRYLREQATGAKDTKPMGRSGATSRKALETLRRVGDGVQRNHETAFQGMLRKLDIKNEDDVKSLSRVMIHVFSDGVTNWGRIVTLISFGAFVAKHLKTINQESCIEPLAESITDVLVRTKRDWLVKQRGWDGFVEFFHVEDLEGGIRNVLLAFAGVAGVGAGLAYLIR
# Mcl1-Bid inh = Mcl-1/Bid binding inhibitors, primary screen, biochemical, TR-FRET, 1536-well. Induced myeloid leukemia cell differentiation protein Mcl-1 (Homo sapiens), Q07820. TR-FRET Mcl-1/Bid-Dy647 peptide binding. inhibition, % at 21.7 µM. 0.97% of 220,000 active. AID 1021, 2008;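 active = compounds that cut the binding signal by more than half at the single screening dose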;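 also: His-tagged Mcl-1 with europium anti-His antibody binding Bid BH3 peptide; 0% = Mcl-1 plus peptide wells and 100% = peptide-only wells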
# GLD-1 TGE inh = GLD-1/TGE RNA complex disruptors, primary screen, biochemical, fluorescence polarization. purified GLD-1 + fluorescein TGE RNA. AID 2280, 2010. inhibition, % at 5.96 µM. 0.44% of 320,000 active;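 active = percent inhibition above a per-plate cutoff, the plate mean of test compounds plus 3 SD, cut at about 30% in these data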;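 also: 0% = DMSO wells with GLD-1 and probe and 100% = wells lacking GLD-1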
# Mcl1 Noxa PPI = Mcl-1/Noxa binding inhibitors, primary screen, biochemical, TR-FRET, 1536-well. Induced myeloid leukemia cell differentiation protein Mcl-1 (Homo sapiens), Q07820. TR-FRET Mcl-1/Noxa peptide binding, 2 h. inhibition, % at 21.7 µM. 1.5% of 220,000 active;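 active = compounds that cut the protein-peptide binding signal by more than 50% relative to plate controls in a single-dose test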;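 also: His-tagged Mcl-1 with rhodamine Noxa BH3 peptide and terbium anti-His antibody; 0% = Mcl-1 plus Noxa peptide wells and 100% = peptide-only wells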
# Bcl-xL primary = inhibitors of human Bcl-xL, primary screen, biochemical, fluorescence polarization, HTS | AID 2129, 2009 | GST-Bcl-xL / FITC-Bim BH3 peptide fluorescence polarization | inhibition, % at 10.9 µM | 0.7% of 320,000 active;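 active = inhibition above the mean of all tested compounds plus 3 SD, cutoff set per campaign, cut at about 30% in these data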;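 also: 0% = DMSO wells and 100% = unlabeled Bim-BH3 peptide competitor; inhibitors lower millipolarization by displacing the labeled peptide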
# Target sequence (Q07817 whole entry, looked up): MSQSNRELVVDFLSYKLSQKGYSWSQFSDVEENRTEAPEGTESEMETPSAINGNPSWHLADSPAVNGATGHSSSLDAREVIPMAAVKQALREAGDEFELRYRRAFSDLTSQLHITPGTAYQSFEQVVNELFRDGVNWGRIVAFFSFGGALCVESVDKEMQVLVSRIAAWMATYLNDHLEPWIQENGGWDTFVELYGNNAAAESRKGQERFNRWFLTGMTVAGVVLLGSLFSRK
# Bim-Mcl-1 = inhibitors of Bim peptide binding to Mcl-1, primary screen, biochemical, bead-based flow cytometry, multiplex | Induced myeloid leukemia cell differentiation protein Mcl-1 (Homo sapiens), Q07820 | inhibition, % at 10 µM | Bim peptide-Mcl-1 binding | AID 1009, 2008 | 0.1% of 190,000 active; in the data active = inhibition above about 40%;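 also: 0% = no compound tracer wells and 100% = peptide blocker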
# * hit, by the source's call; / = no result given.
SMILES,MCL1-BIM inh,Mcl1-Bid inh,GLD-1 TGE inh,Mcl1 Noxa PPI,Bcl-xL primary,Bim-Mcl-1
O=C1C=C(NNC(=O)c2ccccc2Br)CCC1,17,-21,69*,-2,13,0
Cc1cc(NS(=O)(=O)c2ccc(Nc3nc(-c4ccc(O)cc4)cs3)cc2)no1,15,-39,-8,69*,9,0
COc1ccccc1OCCOCCOc1ccccc1Cl,10,-22,7,-10,5,-4
NS(=O)(=O)c1cc(C(=O)N=Nc2c(O)[nH]c3ccccc23)ccc1Cl,8,-1,0,51*,9,/
COc1ccc2cc(C(=O)/C=C/c3cc(OC)c(O)c(OC)c3)ccc2c1,-1,/,-1,/,4,/
COc1ccc(N2CCC(CNC(=O)Nc3ccc(OC)cc3OC)C2)cc1 (stereo unspecified),-2,-86,-9,90*,12,-2
C(=C\c1ccco1)/c1ccc2ccccc2n1,18,-87,5,74*,15,/
NC1=NC(=O)C2(COC(c3ccncc3)OC2)S1 (stereo unspecified),-5,-9,0,3,0,-1
O=C(NCc1ccco1)c1cccn2c(=O)c3cc4ccccc4cc3nc12,/,94*,/,47,/,3
C(=N\Nc1nc2ccccc2s1)/c1ccccn1,34,-95,-3,-82,32*,/
Cn1cccc1Cc1nnc(SCC(=O)Nc2cccc(Cl)c2)n1-c1ccc(F)cc1,5,65*,2,3,2,-2
CCOC(=O)[C@H]1[C@H]2COc3ccc(C)cc3[C@@H]2N2C(=O)CN(Cc3ccc(Cl)cc3)C(=O)[C@@]12C,3,/,-1,/,5,/
Cc1ccc(Nc2nnc(-c3ccc4c(c3)OCO4)o2)c(C)c1,11,-11,1,-8,4,/
CCCOc1ncnc2c1[nH]c1ccccc12,-1,-18,0,86*,8,0
Cc1nn(-c2ccccc2)c(C)c1/C=N/NC(=O)CSc1nc2ccccc2c(=O)n1-c1ccc(Br)cc1,2,11,-1,6,9,0
COc1cc(/C=C2\SC(=O)N(CC(=O)Nc3ccc(C)cc3)C2=O)cc(Cl)c1OCC(=O)O,13,/,-6,/,5,/
O=c1oc2ccc3ccccc3c2cc1-c1nnc(-c2ccccc2)o1,3,20,-4,38,6,0
C=C(C)C(=O)Nc1cccc(C2=NOC3(C2)C[C@H](C(N)=O)N(C(=O)c2ccccc2)C3)c1 (stereo partly specified),-9,-70,-4,61*,0,/
CC(O)CN(CCC(N)=O)CCC(N)=O (stereo unspecified),0,52*,-1,15,1,-1
O=C1NC(=Nc2ccccc2)S/C1=C\c1ccccc1,-6,/,-3,/,-1,/
Cc1ccc(Oc2nccc(-c3ccc(Cl)cc3)n2)cc1,1,-13,4,6,-1,-1
O=C(O)CCN1C(=O)/C(=C/c2ccc(-c3nc4ccccc4s3)o2)SC1=S,15,94*,-13,104*,10,9
O=C(Nc1ccc(Cl)c(Cl)c1)Nc1ccc([N+](=O)[O-])cn1,5,36,0,53*,7,/
O=c1c2cc(N3CCOCC3)ccc2[nH]c(=S)n1Cc1cccc(Cl)c1,29,-23,3,25,7,-3
CN(C)S(=O)(=O)c1ccc(Cl)c(NC(=O)COC(=O)/C=C/c2ccco2)c1,0,-31,2,8,1,-2
SMILES,MCL1-BIM inh,Mcl1-Bid inh,GLD-1 TGE inh,Mcl1 Noxa PPI,Bcl-xL primary,Bim-Mcl-1
O=C(CC1Nc2ccccc2NC1=O)NCCc1ccccc1 (stereo unspecified),4,-17,-4,-5,9,8
CS(=O)(=O)N(CC(=O)N1CCN(Cc2ccccc2)CC1)c1cccc(F)c1,3,/,-2,/,5,/
CC(=O)N1c2ccc(Cl)cc2C2OCCC2C1c1ccco1 (stereo unspecified),-4,-46,-1,6,1,/
CCOC(=O)C[n+]1c(C)sc2ccc(OC)cc21,3,-95,0,54*,2,-3
CCc1ccccc1NC(=S)N(Cc1ccco1)C(C)c1cccs1 (stereo unspecified),-2,-1,-2,17,19,0
O=C(Cn1nc2ccccc2n1)N/N=C/c1cc(Cl)cc([N+](=O)[O-])c1O,/,-39,/,38,/,3
c1ccc(CN=C2NN=C(c3cc4ccccc4o3)CS2)cc1,1,-34,-3,93*,7,0
COc1ccc(/C=C2/C(=O)N(Cc3ccccc3)N=C2C)cc1,-9,-24,0,7,3,-3
COc1cccc(CNC(=O)CCCCCn2c(=S)[nH]c3ccc(N4CCOCC4)cc3c2=O)c1,15,9,3,24,7,-2
O=C(Nc1nccs1)c1cc(-c2ccccc2)nc2ccccc12,-4,18,2,20,-1,-9
CCOCCCn1c(=N)c(C(N)=S)cc2c(=O)n3cccc(C)c3nc21,30,-19,-4,-7,23,-1
CCCCCCC(=O)O,/,/,1,/,/,/
COc1ccc(NC(C)=O)cc1S(=O)(=O)Nc1ccc(OCc2ccccc2)cc1,4,/,-3,/,-2,/
COc1cccc(-c2nc(N3CCN(C)CC3)c3ccccc3n2)c1O,4,-54,1,68*,5,/
CCCC1(c2ccccc2)NC(=O)N(CC(=O)Nc2ccccc2C(F)(F)F)C1=O (stereo unspecified),0,/,7,/,-1,/
O=C1C=C(c2cc3ccccc3s2)C[C@@H](c2ccc(Cl)cc2)C1,/,/,-5,/,/,/
Fc1ccc(C2=CC(c3ccco3)n3nnnc3N2)cc1 (stereo unspecified),-4,-36,-7,14,0,/
CCOC(=O)CC(=O)Nc1ccn[nH]1,-7,-1,3,55*,0,/
CCCCC(Sc1nc(N)c(NC(=O)c2ccco2)c(=O)[nH]1)C(=O)O (stereo unspecified),38,/,24,/,31*,/
Cc1cc(Cl)ccc1-n1c(-c2cccnc2)n[nH]c1=S,-7,-93,-3,59*,-21,/
